Experimental data: PubChem BioAssay AID1159580 (chemical genetic matrix, 2015)
Among all 5,500 compounds or so, about 2,000 (36%) were called active. Another 18% or so got no clear call; they are omitted. No stated cut-off is given here; in the data, active means normalized growth mostly below about 0.91 (no sharp cut-off); inconclusive means no clear call, values can overlap the other calls; inactive means mostly above about 0.92. The list shows a part of the results.

Test: chemical genetic growth profiling, strain panel (AID 1159580);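 further: tested at 20 µM; growth read once vehicle control cultures reached saturation at 30 °C; 1 = growth at the plate median or of vehicle wells; lower values mean less growth of the strain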
Conditions: growth OD

Measured: normalized growth

CCn1cc(C(=O)O)c(=O)c2cc(F)c(N3CCNCC3)cc21
inactive: S. cerevisiae deletion strains, locus YJR043C, strain POL32, hits give low values 0.99 | S. cerevisiae deletion strains, locus YJR066W, strain TOR1, hits give low values 0.954 | S. cerevisiae deletion strains, locus YKL009W, strain mrt4, hits give low values 0.994 | S. cerevisiae deletion strains, locus YKL068W, hits give low values 1.01 | S. cerevisiae deletion strains, locus YKL085W, strain MDH1 (second series), hits give low values 1 | S. cerevisiae deletion strains, locus YKL085W, strain MDH1, hits give low values 1 | S. cerevisiae deletion strains, locus YKL160W, strain elf1, hits give low values 1.02 | S. cerevisiae deletion strains, locus YKL190W, strain CNB1, hits give low values 1.01 | S. cerevisiae deletion strains, locus YKR001C, strain vps1, hits give low values 0.985 | S. cerevisiae deletion strains, locus YKR026C, strain gcn3, hits give low values 0.978 | S. cerevisiae deletion strains, locus YKR091W, strain srl3, hits give low values 0.992 | S. cerevisiae deletion strains, locus YLL001W, strain dnm1, hits give low values 0.998 | S. cerevisiae deletion strains, locus YLL026W, hits give low values 0.992 | S. cerevisiae deletion strains, locus YLL041C, strain sdh2, hits give low values 0.981 | S. cerevisiae deletion strains, locus YLR027C, strain aat2, hits give low values 0.988 | S. cerevisiae deletion strains, locus YLR039C, strain RIC1, hits give low values 0.92 | S. cerevisiae deletion strains, locus YLR058C, strain SHM2, hits give low values 1.01 | S. cerevisiae deletion strains, locus YLR102C, strain apc9, hits give low values 1 | S. cerevisiae deletion strains, locus YLR113W, strain HOG1, hits give low values 1.02 | S. cerevisiae deletion strains, locus YLR221C, strain rsa3, hits give low values 1.01 | S. cerevisiae deletion strains, locus YLR258W, strain gsy2, hits give low values 0.988 | S. cerevisiae deletion strains, locus YLR262C, strain YPT6 (second series), hits give low values 0.97 | S. cerevisiae deletion strains, locus YLR262C, strain YPT6, hits give low values 0.92 | S. cerevisiae deletion strains, locus YLR268W, strain sec22, hits give low values 0.96 | S. cerevisiae deletion strains, locus YLR320W, strain mms22, hits give low values 0.998 | S. cerevisiae deletion strains, locus YLR330W, strain CHS5, hits give low values 1 | S. cerevisiae deletion strains, locus YLR342W, strain FKS1 (second series), hits give low values 0.927 | S. cerevisiae deletion strains, locus YLR342W, strain FKS1, hits give low values 0.991 | S. cerevisiae deletion strains, locus YLR357W, strain rsc2, hits give low values 0.95 | S. cerevisiae deletion strains, locus YLR370C, strain arc18, hits give low values 0.982 | S. cerevisiae deletion strains, locus YLR371W, strain rom2, hits give low values 1.01 | S. cerevisiae deletion strains, locus YLR384C, strain iki3, hits give low values 0.983 | S. cerevisiae deletion strains, locus YLR418C, strain cdc73, hits give low values 0.924 | S. cerevisiae deletion strains, locus YML016C, strain PPZ1, hits give low values 1 | S. cerevisiae deletion strains, locus YML032C, strain rad52, hits give low values 0.987 | S. cerevisiae deletion strains, locus YML120C, strain ndi1, hits give low values 0.976 | S. cerevisiae deletion strains, locus YML124C, strain tub3, hits give low values 1 | S. cerevisiae deletion strains, locus YMR058W, strain fet3, hits give low values 0.986 | S. cerevisiae deletion strains, locus YMR078C, strain ctf18, hits give low values 1.01 | S. cerevisiae deletion strains, locus YMR125W, strain sto1, hits give low values 0.965 | S. cerevisiae deletion strains, locus YMR129W, hits give low values 0.969 | S. cerevisiae deletion strains, locus YMR205C, strain PFK2, hits give low values 1.01 | S. cerevisiae deletion strains, locus YMR223W, strain ubp8, hits give low values 0.989 | S. cerevisiae deletion strains, locus YMR231W, strain pep5, hits give low values 0.987 | S. cerevisiae deletion strains, locus YMR263W, strain SAP30, hits give low values 0.998 | S. cerevisiae deletion strains, locus YMR307W, strain GAS1, hits give low values 0.899 | S. cerevisiae deletion strains, locus YNL067W, strain RPL9B, hits give low values 1.01 | S. cerevisiae deletion strains, locus YNL071W, strain lat1, hits give low values 0.962 | S. cerevisiae deletion strains, locus YNL128W, strain TEP1, hits give low values 1.03 | S. cerevisiae deletion strains, locus YNL183C, strain NPR1, hits give low values 0.962 | S. cerevisiae deletion strains, locus YNL209W, strain ssb2, hits give low values 0.986 | S. cerevisiae deletion strains, locus YNL233W, strain BNI4, hits give low values 0.998 | S. cerevisiae deletion strains, locus YNL248C, strain rpa49, hits give low values 0.992 | S. cerevisiae deletion strains, locus YNL250W, strain rad50, hits give low values 0.985 | S. cerevisiae deletion strains, locus YNL271C, strain bni1, hits give low values 0.986 | S. cerevisiae deletion strains, locus YNL298W, strain CLA4, hits give low values 0.99 | S. cerevisiae deletion strains, locus YNL307C, strain MCK1, hits give low values 0.997 | S. cerevisiae deletion strains, locus YNL322C, strain KRE1 (second series), hits give low values 0.981 | S. cerevisiae deletion strains, locus YNR049C, strain mso1, hits give low values 0.985 | S. cerevisiae deletion strains, locus YNR052C, strain pop2, hits give low values 0.998 | S. cerevisiae deletion strains, locus YOL006C, strain TOP1, hits give low values 0.965 | S. cerevisiae deletion strains, locus YOL012C, strain htz1 0.792 | S. cerevisiae deletion strains, locus YOL147C, strain pex11, hits give low values 0.999 | S. cerevisiae deletion strains, locus YOR001W, strain rrp6, hits give low values 0.94 | S. cerevisiae deletion strains, locus YOR061W, strain CKA2, hits give low values 1 | S. cerevisiae deletion strains, locus YOR069W, strain VPS5, hits give low values 1.01 | S. cerevisiae deletion strains, locus YOR070C, strain gyp1, hits give low values 0.979 | S. cerevisiae deletion strains, locus YOR080W, strain dia2, hits give low values 0.974 | S. cerevisiae deletion strains, locus YOR083W, strain WHI5, hits give low values 1.04 | S. cerevisiae deletion strains, locus YOR106W, strain vam3, hits give low values 1 | S. cerevisiae deletion strains, locus YOR136W, strain idh2, hits give low values 1.01 | S. cerevisiae deletion strains, locus YOR144C, strain elg1, hits give low values 0.998 | S. cerevisiae deletion strains, locus YOR184W, strain ser1, hits give low values 1.01 | S. cerevisiae deletion strains, locus YOR231W, strain MKK1, hits give low values 0.988 | S. cerevisiae deletion strains, locus YOR265W, strain rbl2, hits give low values 0.983 | S. cerevisiae deletion strains, locus YOR270C, strain vph1, hits give low values 0.956 | S. cerevisiae deletion strains, locus YOR290C, strain snf2, hits give low values 0.974 | S. cerevisiae deletion strains, locus YOR316C, strain cot1, hits give low values 1.01 | S. cerevisiae deletion strains, locus YPL051W, strain arl3, hits give low values 0.994 | S. cerevisiae deletion strains, locus YPL055C, strain LGE1, hits give low values 0.991 | S. cerevisiae deletion strains, locus YPL078C, strain atp4, hits give low values 0.979 | S. cerevisiae deletion strains, locus YPL106C, strain sse1, hits give low values 0.972 | S. cerevisiae deletion strains, locus YPL240C, strain hsp82, hits give low values 0.983 | S. cerevisiae deletion strains, locus YPL256C, strain CLN2, hits give low values 0.944 | S. cerevisiae deletion strains, locus YPR119W, strain clb2, hits give low values 1 | S. cerevisiae deletion strains, locus YPR141C, strain kar3, hits give low values 1 | S. cerevisiae deletion strains, locus YPR163C, strain tif3, hits give low values 1 | S. cerevisiae deletion strains, locus YPR167C, strain met16, hits give low values 1.01 | S. cerevisiae deletion strains, strain wtn01, hits give low values 0.998 | S. cerevisiae strains, strain wild type, hits give low values 1.01
